Results on four molecules are retold here after PubChem BioAssay.

The structures appear in SMILES notation. Several values for one entry are separate records, joined by “and”; a condition that tells them apart may be missing. Equal entries are not always repeated. Activity calls are given as the source filed them.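 How the source made its calls, unless noted: active means thallium flux through the channel raised or lowered by more than 3 SD from vehicle-only wells, actives on both sides; inactive means the rest.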

A short description of assay [1]: signal quenchers or enhancers, Cy5 substrate/SSB – biochemical, NIH Clinical Collection, E. coli SSB, artefact control for HCV NS3 helicase inhibitor project (AID 743268; call rule not given here). Conditions: Cy5-oligo bound E. coli SSB, fluorescence interference.
The test system of assay [2] is Hepatitis C virus NS3 helicase. Kind of assay: blockers of NS3h binding to DNA – biochemical, fluorescence polarization, NIH Clinical Collection, primary screen (AID 743270; call rule not given here). Conditions: NS3 helicase binding to Cy5-dT15 DNA, stronger effect = higher value, concentration not given here. (Fluorescence polarisation rises when a labelled molecule tumbles more slowly, as on binding a larger partner.)

The target of assay [3] is Single-stranded DNA-binding protein (Escherichia coli (strain K12)) (UniProt P0AGE0). Kind of assay: SSB-ssDNA binding inhibitors – biochemical, fluorescence polarization, NIH Clinical Collection, counter-screen for HCV NS3 helicase inhibitor project (AID 743271; in the data active means inhibition above about 28%). To be noted: E. coli SSB-DNA binding, stronger effect = higher value, concentration not given here.
A short description of assay [4]: compounds distorting NS3 helicase fluorescence signal – biochemical, NIH Clinical Collection, artefact control for HCV NS3 helicase inhibitor project (AID 743272; call rule not given here;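 further: HCV NS3 helicase with a Cy5 labelled single stranded DNA probe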). To be noted: fluorescence interference counterscreen, HCV NS3 helicase assay; stronger effect = lower value. (A counterscreen serves to expose hits that act by an unwanted route or on another target.)
Assay [5] concerns the target 6-phosphogluconate dehydrogenase, decarboxylating (Homo sapiens) (UniProt P52209). In words: inhibition of human phosphogluconate dehydrogenase – biochemical, recombinant enzyme, NADPH absorbance, primary screen (AID 1159550;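 active means at least 20% inhibition of 6-phosphogluconate dehydrogenase activity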). To be noted: recombinant 6PGD, NADPH absorbance 341 nm; at 10 µM; stronger effect = higher value.
Assay [6] is described as follows: modulation of C. elegans fzo-1 (AID 1259413; call rule not given here;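 further: fzo-1 mutant C. elegans worms in liquid wells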). Conditions: C. elegans fzo-1 modulator screen, mean read-out; stronger effect = higher value.
The nature of assay [7]: EMT-state selective cytotoxicity in co-culture – imaging, PC-3E GFP, TEM4-18 mCherry, primary screen (AID 1345086;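 active means compounds killing one labelled cell type while sparing the other, by normalised counts and ratio limits, not self-fluorescent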;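 on all read-outs here: cells exposed to compound for 72 h before imaging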;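 on red/green cell ratio (normalised): normalised mesenchymal count divided by normalised epithelial count so high means epithelial killing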). To be noted: PC-3E GFP / TEM4-18 mCherry co-culture, imaging cell counts, at 1 µM; for red/green cell ratio (normalised): actives lie on both sides, counts scaled to control wells, 1 = unselective.
Assay [8] can be described thus: MELAS cybrid and Rieske KO viability enhancers – cell-based, MELAS cybrids, Rieske KO mouse fibroblasts, CellTiter-Glo, primary screen (AID 1508586;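 active means mean z-score across replicates of 1.96 or higher in either the MELAS or the Rieske mutant cell line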;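 further: z relative to plate mean and SD of compound and empty wells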). Conditions: low glucose. For orientation: Cellular ATP, detected with luciferase, serves as a proxy for viable cell number.
Assay [9] deals with NAD(+) hydrolase SARM1 (Homo sapiens) (UniProt Q6SZW1). In words: blocking NAD cleavage by SARM1 SAM-TIR – cell lysate, NAD-Glo luminescence (AID 1508614;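 active means compound whose remaining NAD level is above about 45 nM, limit read from the data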). Conditions: SAM-TIR HEK293T lysate NADase, at 1 µM, stronger effect = higher value.
In assay [10] the target is Mitogen-activated protein kinase 7 (Homo sapiens) (UniProt Q13164). In words: Gal4-ERK5 driven luciferase induction – cell-based, HTS, primary screen (AID 1508626;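 active means luciferase signal above three times the same-plate solvent-only control wells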;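 further: luciferase driven by Gal4-ERK5 fusion binding five Gal4 sites before minimal TATA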). Conditions: HeLa Gal4-ERK5 transactivation, 18 h, at 5 µM, stronger effect = higher value.
Assay [11] in a line: galactose survival enhancers in mitochondrial complex I cybrids – cell-based, galactose medium, ATP luminescence, primary screen (AID 1645843;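 active means z-score of at least 1.8 in each of two replicates, scored against plate mean and spread of sample wells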;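 further: positive z means more ATP and so rescue of galactose-driven cybrid death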). To be noted: complex I mutant cybrid cells, 72 h, stronger effect = higher value.
A further assay concerns F380Y. In words: BK channel mutant inhibitors and activators – cell-based, U2OS BacMam, thallium flux, beta subunits, selectivity assay, profiling panel (AID 1259406).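 Further: initial slope of Thallos dye fluorescence rise after thallium is added; log ratio against the mean of 0.3% DMSO vehicle wells on the same plate.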 Conditions: U2OS BacMam BK variants, at 30 µM.
In the next assay the test system is F380Y/beta2Delta. Described as above. Conditions: U2OS BacMam BK variants, at 30 µM.
The target of assay [12] is Calcium-activated potassium channel subunit alpha-1 (Homo sapiens) + Leucine-rich repeat-containing protein 26 (Homo sapiens) (UniProt Q12791+Q2I0M4). The description is as above. To be noted: U2OS BacMam BK variants, F380Y/Slo1WT/gamma1, at 30 µM.
The next assay has as its system R275C. The assay is described as above. Conditions: U2OS BacMam BK variants, at 30 µM.
A further assay relates to R275C/beta1. Described as above. To be noted: U2OS BacMam BK variants, at 30 µM.
For a further assay, the system named is R275C/beta2Delta. The assay is described as above. To be noted: U2OS BacMam BK variants, at 30 µM.
Assay [13] is described as follows: P. berghei load reduction in hepatocytes – cell-based, HepG2, luciferase luminescence, HepG2 viability, primary screen (AID 624349; in the data active means parasite load remaining mostly below about 12%, no sharp cut-off; inactive means mostly above about 10%;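 further: 100% = mean of DMSO negative control wells on the same plate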). Conditions: P. berghei liver stage in HepG2, luciferase luminescence, concentration not given here; parasite load remaining: stronger effect = lower value; viability: measured here: HepG2 viability without parasites.
Assay [14] can be described thus: viability loss with induced miR-34 in A549 – imaging, A549 dox-inducible miR-34, nuclei and caspase counts, primary screen (AID 1347080;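 active means compounds whose cell count with miR-34 switched on is under 0.7 times the count with it off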). Conditions: A549 miR-34 inducible, Hoechst nuclei count, 48 h.
[15] abbreviates: measured here: epithelial PC-3E GFP cell survival.
[16] abbreviates: measured here: mesenchymal TEM4-18 mCherry cell survival.
[17] abbreviates: MELAS cybrid survival, CellTiter-Glo 48 h, stronger effect = higher value.
[18] abbreviates: Rieske KO mouse fibroblast survival, CellTiter-Glo 72 h.
The mark [19] stands for this setting: stronger effect = lower value, cell number ratio, induced over uninduced.
[20] abbreviates: measured here: relative caspase fold change +Dox/-Dox.
[21] abbreviates: measured here: total cells with miR-34 induction, stronger effect = lower value.
Setting [22] is: measured here: total cells without miR-34 induction.

Chain of 6-phosphogluconate dehydrogenase, decarboxylating (Homo sapiens) (P52209 whole entry, looked up): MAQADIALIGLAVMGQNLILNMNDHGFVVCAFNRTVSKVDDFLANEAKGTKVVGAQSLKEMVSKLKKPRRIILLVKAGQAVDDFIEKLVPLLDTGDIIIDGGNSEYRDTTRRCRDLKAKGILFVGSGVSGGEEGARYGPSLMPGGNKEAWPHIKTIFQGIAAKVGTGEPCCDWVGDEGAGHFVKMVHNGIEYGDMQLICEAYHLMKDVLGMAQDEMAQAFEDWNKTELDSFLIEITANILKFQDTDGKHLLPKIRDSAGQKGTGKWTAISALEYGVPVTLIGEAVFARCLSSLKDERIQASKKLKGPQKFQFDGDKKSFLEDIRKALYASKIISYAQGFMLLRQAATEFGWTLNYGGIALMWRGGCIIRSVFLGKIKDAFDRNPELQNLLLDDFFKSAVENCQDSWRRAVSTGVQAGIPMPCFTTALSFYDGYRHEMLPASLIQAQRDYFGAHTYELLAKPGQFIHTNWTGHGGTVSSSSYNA
Chain of Mitogen-activated protein kinase 7 (Homo sapiens) (Q13164 whole entry, looked up, the tested form may be a part): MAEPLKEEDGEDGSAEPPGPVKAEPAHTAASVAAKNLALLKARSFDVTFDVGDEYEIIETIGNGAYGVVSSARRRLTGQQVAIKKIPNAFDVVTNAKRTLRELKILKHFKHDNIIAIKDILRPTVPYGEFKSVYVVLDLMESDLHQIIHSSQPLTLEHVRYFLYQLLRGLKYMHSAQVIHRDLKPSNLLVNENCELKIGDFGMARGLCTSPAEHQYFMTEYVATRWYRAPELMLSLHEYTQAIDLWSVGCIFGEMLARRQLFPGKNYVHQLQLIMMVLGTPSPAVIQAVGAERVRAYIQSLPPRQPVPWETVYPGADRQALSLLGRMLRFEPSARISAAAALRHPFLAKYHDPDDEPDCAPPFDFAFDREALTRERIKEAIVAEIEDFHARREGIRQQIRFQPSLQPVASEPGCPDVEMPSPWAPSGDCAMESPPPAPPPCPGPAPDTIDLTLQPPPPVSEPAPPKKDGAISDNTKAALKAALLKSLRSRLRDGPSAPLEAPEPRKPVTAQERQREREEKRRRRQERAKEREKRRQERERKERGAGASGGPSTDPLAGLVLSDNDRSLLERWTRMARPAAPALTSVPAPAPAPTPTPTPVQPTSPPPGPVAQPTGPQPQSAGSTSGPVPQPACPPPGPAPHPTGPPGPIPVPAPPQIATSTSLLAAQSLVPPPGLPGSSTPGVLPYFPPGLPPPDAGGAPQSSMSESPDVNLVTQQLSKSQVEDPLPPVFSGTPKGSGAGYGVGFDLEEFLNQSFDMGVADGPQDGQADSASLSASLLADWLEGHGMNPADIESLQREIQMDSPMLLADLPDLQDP
Chain of Calcium-activated potassium channel subunit alpha-1 (Homo sapiens) + Leucine-rich repeat-containing protein 26 (Homo sapiens) (Q2I0M4 whole entry, looked up, one chain of several): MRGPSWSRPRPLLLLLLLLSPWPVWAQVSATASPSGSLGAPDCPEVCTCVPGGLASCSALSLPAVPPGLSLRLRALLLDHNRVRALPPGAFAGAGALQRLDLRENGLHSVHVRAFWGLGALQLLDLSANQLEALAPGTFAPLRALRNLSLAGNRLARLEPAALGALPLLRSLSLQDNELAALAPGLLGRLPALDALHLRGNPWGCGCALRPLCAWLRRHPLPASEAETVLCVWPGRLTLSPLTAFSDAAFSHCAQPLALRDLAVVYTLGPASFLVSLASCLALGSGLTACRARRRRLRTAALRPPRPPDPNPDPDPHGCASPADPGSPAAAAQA
Chain of NAD(+) hydrolase SARM1 (Homo sapiens) (Q6SZW1 whole entry, looked up, the tested form may be a part): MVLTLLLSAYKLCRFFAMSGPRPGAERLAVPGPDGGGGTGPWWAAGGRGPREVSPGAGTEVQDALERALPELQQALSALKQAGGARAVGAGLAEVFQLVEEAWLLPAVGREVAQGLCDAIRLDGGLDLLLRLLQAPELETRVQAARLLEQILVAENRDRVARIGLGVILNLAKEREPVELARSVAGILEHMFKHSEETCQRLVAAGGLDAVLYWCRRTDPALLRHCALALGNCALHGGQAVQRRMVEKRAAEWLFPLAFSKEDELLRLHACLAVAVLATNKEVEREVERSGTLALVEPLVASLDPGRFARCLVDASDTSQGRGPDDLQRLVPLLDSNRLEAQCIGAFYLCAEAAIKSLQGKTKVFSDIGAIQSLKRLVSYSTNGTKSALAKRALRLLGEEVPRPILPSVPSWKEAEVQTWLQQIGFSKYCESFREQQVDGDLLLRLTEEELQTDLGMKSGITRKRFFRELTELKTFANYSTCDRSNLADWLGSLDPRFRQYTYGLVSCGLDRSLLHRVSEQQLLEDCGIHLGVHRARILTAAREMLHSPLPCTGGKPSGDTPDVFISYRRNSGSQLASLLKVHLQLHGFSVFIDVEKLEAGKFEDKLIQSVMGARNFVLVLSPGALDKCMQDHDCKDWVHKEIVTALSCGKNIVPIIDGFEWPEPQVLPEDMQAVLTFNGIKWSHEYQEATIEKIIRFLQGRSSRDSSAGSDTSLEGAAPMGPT

Take `CC(CCc1ccccc1)NCC(O)c1ccc(O)c(C(N)=O)c1` (configuration not stated): the fluorescence ratio in assay [1] is 1.06 (inactive); in [4], 1.02 (inactive). Further, the inhibition (commonly the relative decrease from the control value, in per cent) in assay [2] is -2.27% (inactive); in assay [3] it was -5.05% (inactive); in assay [5], 0.489% (inactive). The mean signal in [6] is 243 (inactive). Also, the red/green cell ratio (normalised) in assay [7] is 1.34 (inactive). Also, the normalised cell number was determined as 0.93 in assay [7] (setting [15]) and 1.24 in assay [7] (setting [16]). Further, the z-score in assay [8] (setting [17]) is -0.172 (inactive) and 0.637 (inactive); in assay [8] (setting [18]), -0.173 and -0.159; in assay [11], -0.94 (inactive) and 0.995 (inactive). Also, the remaining NAD in assay [9] is 10 nM (inactive). Besides, the luciferase signal in assay [10] is 116 AU (inactive). Further, the log fold change Tl+ flux was 0.0689 (inactive) in the assay with F380Y; 0.0329 (inactive) with F380Y/beta2Delta; 0.00974 (inactive) in [12]; -0.0121 (inactive) in the assay with R275C; 0.0332 (inactive) in the assay with R275C/beta1; 0.0956 (inactive) in the assay on R275C/beta2Delta.
As for `O=C(O[C@@H]1Cc2c(O)cc(O)cc2O[C@@H]1c1cc(O)c(O)c(O)c1-c1c([C@H]2Oc3cc(O)cc(O)c3C[C@H]2OC(=O)c2cc(O)c(O)c(O)c2)cc(O)c(O)c1O)c1cc(O)c(O)c(O)c1`, the inhibition in assay [5] was -4.6% (inactive). Further, in assay [7], the red/green cell ratio (normalised) is 1.06 (inactive). Further, the normalised cell number in [7] (setting [15]) is 0.89; in assay [7] (setting [16]), 0.94.
Regarding `CC(=O)OCC(=O)[C@@]1(O)CC[C@H]2[C@@H]3C[C@H](C)C4=CC(=O)C=C[C@]4(C)[C@H]3[C@@H](O)C[C@@]21C`, the parasite load remaining in assay [13] is 68.8% (inactive). For the same molecule, the viability – broadly, a per cent measure of how many cells are alive, often set against a control – in assay [13] is 94.7%. Further, the fluorescence ratio in assay [1] was 0.98 (inactive); in assay [4], 0.99 (inactive). The inhibition in assay [2] is -2.27% (inactive); in assay [3] it was 0.29% (inactive); in [5], 6.5% (inactive). The mean signal in [6] is 251 (inactive). The fold change in [14] (setting [19]) is 0.982 (inactive); in assay [14] (setting [20]), 1.01. The cell count came to 8310 in assay [14] (setting [21]) and 8460 in assay [14] (setting [22]). Further, the luciferase signal in assay [10] is 112 AU (inactive). Besides, the z-score in [11] is -0.46 (inactive). Moreover, the log fold change Tl+ flux with F380Y is 0.0243 (inactive); in the assay on F380Y/beta2Delta, 0.0726 (inactive); in [12], 0.0089 (inactive); in the assay on R275C, 0.0193 (inactive); in the assay with R275C/beta1 it was 0.0544 (inactive); with R275C/beta2Delta it was 0.0284 (inactive).
Take `Nc1ccn([C@@H]2O[C@H](CO)[C@@H](O)C2O)c(=O)n1` (some centres not stated): in assay [13], the parasite load remaining was 112% (inactive) and 32.3% (inactive). The viability in [13] was 77.2% and 77%. Further, the fluorescence ratio in assay [1] was 1 (inactive); in [4] it was 0.87 (inactive). Besides, the inhibition was -5.15% (inactive) in [2], -0.87% (inactive) in assay [3] and -3.33% (inactive) in [5]. For the same molecule, the mean signal in [6] was 259 (inactive). Besides, the fold change in assay [14] (setting [19]) is 1.11 (inactive); in [14] (setting [20]), 1.22. The cell count is 3020 in [14] (setting [21]) and 2720 in [14] (setting [22]). Also, the z-score is 0.809 and -1.64 (inactive) in [8] (setting [17]); 2.19 and 0.364 in [8] (setting [18]); -1.98 (inactive) in [11]. In addition, the remaining NAD in assay [9] was 10 nM (inactive). In addition, the luciferase signal in assay [10] is 88 AU (inactive). For the same molecule, the log fold change Tl+ flux in the assay on F380Y is -0.0332 (inactive); in the assay with F380Y/beta2Delta it was 0.0269 (inactive); in assay [12], 0.0371 (inactive); with R275C it was 0.00256 (inactive); in the assay with R275C/beta1, -0.0266 (inactive); in the assay on R275C/beta2Delta, -0.0193 (inactive).
